# Test results: the supplement of paper PMC11006884
# Targets with a hit are over-represented here; the source holds about 6,500 in all. About 2% of all pairs of compound and target were hits.
# Compound: COC(=O)C#Cc1ccccc1 [methyl 3-phenylpropiolate]
# Experiment: log2 ratio of iodoacetamide-alkyne labeling of the cysteine site, DMSO over compound (competition); higher = stronger covalent engagement of the cysteine by the compound, active = 1 or more
# Settings: 500 µM; treatment time 1 h; system: HEK293T cell lysate
# How it was run: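 The log2 competition ratio per cysteine is defined as mean reporter intensity in control channels over mean reporter intensity in compound channels. Lysate from HEK293T cells (2 mg/mL) received electrophile (500 µM) or vehicle for 1 h at ambient temperature, followed by iodoacetamide alkyne for 1 h. Samples were clicked to sCIP-TMT reagents, pooled, trypsin-digested overnight at 37 °C, streptavidin-enriched, acid-eluted and run on Orbitrap Eclipse LC-MS/MS with FAIMS, with quantification in FragPipe. Three replicates with duplicate channels were used, and any cysteine quantified in only one replicate was excluded.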
# Sequence of UniProt O15304 (O15304 whole entry, looked up): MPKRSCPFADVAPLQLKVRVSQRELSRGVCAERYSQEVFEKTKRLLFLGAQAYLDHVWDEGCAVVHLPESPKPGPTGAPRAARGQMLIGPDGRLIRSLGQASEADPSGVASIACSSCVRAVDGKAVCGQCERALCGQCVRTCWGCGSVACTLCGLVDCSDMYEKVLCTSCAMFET
# Sequence of UniProt O94913 (O94913 whole entry): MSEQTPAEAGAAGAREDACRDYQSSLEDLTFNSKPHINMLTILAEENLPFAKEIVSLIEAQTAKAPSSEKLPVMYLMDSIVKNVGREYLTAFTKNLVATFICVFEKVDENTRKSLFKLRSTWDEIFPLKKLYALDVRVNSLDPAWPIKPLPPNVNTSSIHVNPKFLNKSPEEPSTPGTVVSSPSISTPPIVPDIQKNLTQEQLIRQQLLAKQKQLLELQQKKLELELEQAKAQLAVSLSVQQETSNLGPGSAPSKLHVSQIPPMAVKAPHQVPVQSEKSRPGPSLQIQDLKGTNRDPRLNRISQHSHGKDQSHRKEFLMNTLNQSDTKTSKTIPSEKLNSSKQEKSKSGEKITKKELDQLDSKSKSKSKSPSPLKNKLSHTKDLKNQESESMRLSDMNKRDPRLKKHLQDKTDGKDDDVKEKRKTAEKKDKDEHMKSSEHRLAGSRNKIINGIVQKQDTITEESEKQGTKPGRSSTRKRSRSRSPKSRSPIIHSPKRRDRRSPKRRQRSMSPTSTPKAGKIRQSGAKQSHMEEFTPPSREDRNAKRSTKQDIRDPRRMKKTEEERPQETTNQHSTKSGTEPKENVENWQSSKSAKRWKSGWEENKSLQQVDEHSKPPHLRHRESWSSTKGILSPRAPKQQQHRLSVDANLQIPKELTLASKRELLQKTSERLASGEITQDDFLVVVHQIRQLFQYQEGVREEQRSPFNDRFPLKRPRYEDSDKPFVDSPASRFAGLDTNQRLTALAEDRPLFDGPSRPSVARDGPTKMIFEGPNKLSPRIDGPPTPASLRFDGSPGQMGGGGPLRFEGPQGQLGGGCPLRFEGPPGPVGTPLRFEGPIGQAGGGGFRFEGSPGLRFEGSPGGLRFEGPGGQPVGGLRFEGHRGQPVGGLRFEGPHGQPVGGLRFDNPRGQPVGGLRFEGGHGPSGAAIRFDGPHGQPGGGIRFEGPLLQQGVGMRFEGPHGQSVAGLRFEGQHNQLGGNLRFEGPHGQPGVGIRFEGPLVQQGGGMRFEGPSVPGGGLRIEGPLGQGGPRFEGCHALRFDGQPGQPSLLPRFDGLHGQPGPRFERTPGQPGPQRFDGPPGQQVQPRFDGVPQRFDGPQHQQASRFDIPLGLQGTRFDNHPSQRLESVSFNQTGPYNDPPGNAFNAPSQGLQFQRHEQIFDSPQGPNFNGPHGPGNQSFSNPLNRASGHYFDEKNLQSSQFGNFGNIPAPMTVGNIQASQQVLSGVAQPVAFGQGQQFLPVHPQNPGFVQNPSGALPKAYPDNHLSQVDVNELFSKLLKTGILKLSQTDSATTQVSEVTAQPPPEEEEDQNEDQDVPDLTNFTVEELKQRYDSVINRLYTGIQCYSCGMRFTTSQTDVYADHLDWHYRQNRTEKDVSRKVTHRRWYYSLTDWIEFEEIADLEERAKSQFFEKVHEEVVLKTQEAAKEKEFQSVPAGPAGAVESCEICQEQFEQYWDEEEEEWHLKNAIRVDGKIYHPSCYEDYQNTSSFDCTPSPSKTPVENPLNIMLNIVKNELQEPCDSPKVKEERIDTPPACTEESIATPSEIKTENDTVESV
# Sequence of UniProt O60343 (O60343 whole entry, looked up): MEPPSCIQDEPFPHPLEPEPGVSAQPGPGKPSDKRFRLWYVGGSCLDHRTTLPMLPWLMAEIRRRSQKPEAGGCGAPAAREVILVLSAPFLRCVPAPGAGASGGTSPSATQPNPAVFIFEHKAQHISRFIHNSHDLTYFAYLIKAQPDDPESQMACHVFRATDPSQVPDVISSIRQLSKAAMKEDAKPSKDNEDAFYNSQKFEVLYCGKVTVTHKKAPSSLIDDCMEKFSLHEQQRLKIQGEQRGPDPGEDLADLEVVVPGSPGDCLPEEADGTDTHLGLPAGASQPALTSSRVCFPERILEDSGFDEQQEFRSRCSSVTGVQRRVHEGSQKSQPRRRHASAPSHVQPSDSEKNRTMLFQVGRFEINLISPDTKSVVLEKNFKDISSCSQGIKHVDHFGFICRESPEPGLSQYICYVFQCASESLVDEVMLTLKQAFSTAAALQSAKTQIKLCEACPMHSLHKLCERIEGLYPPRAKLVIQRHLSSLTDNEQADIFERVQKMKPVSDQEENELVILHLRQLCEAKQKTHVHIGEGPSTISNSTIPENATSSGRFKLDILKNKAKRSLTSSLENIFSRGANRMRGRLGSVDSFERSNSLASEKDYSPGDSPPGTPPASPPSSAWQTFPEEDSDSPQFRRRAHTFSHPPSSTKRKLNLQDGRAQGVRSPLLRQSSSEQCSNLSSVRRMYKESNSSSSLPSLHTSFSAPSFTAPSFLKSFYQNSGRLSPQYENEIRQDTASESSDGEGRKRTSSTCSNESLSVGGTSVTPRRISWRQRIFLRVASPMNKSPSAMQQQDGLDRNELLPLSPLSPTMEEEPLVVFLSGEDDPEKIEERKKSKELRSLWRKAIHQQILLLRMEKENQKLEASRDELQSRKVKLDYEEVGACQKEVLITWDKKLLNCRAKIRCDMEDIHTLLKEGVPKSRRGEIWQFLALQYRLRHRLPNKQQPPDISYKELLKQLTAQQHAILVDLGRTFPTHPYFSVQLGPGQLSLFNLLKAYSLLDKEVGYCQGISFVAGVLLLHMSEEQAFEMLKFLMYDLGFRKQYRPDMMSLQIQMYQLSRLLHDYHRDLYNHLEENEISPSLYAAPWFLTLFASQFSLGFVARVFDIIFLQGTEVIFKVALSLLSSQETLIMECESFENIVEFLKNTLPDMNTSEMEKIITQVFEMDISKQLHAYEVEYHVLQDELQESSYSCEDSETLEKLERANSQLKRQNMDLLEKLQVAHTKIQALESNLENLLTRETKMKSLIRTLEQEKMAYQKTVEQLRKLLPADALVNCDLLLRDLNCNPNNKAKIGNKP
# Sequence of UniProt O15294 (O15294 whole entry, looked up): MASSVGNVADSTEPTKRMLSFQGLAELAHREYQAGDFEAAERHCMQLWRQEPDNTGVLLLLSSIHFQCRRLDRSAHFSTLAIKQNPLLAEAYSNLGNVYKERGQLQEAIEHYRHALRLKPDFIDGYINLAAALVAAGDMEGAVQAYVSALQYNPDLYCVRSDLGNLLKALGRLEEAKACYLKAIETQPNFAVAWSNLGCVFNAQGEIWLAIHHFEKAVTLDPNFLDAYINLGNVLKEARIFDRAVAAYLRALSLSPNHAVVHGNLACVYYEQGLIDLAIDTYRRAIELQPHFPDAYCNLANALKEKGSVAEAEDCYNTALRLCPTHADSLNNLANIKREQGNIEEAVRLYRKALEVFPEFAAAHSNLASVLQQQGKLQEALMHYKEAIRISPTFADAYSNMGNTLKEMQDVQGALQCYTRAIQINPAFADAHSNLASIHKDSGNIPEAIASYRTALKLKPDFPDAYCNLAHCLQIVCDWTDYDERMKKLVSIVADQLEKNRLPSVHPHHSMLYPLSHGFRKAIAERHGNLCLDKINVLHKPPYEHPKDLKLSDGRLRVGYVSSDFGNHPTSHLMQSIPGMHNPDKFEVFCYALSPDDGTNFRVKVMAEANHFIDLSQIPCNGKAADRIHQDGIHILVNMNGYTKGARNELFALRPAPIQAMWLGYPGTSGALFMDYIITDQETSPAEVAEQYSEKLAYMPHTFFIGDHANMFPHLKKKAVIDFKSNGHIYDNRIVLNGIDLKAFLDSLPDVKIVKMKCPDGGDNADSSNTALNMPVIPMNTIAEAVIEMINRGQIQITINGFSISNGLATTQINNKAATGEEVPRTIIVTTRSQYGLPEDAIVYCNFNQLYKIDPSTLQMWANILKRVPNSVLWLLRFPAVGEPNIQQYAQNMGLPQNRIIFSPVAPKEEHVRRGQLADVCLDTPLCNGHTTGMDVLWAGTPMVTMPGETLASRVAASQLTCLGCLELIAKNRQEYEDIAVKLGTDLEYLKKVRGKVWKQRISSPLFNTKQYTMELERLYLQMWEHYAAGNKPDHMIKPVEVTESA
# Sequence of UniProt O43719 (O43719 whole entry, looked up): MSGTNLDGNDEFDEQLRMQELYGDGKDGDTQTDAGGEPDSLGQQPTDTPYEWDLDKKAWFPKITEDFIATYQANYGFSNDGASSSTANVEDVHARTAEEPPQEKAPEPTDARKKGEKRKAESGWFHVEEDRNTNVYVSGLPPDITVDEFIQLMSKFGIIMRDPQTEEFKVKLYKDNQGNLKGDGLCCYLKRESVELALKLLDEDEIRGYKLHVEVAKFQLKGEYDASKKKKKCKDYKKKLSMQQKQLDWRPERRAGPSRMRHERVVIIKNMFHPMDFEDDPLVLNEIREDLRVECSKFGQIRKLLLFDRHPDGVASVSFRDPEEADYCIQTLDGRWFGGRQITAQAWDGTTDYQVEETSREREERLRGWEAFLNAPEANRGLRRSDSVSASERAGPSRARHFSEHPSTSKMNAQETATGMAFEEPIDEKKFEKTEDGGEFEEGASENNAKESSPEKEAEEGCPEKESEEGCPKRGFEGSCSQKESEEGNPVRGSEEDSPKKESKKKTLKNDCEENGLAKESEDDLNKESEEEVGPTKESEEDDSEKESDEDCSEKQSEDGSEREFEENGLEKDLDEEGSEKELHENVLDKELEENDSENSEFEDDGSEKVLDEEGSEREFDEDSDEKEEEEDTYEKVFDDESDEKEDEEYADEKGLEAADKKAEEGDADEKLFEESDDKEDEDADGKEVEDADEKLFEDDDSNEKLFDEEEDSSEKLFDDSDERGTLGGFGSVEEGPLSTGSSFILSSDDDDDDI
# Sequence of UniProt O43583 (O43583 whole entry, looked up): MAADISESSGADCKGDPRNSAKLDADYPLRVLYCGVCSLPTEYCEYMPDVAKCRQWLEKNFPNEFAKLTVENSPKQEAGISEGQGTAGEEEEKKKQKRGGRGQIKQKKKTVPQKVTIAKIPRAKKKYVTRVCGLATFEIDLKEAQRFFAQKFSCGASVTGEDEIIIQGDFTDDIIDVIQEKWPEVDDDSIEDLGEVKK
row,Target,log2 ratio of iodoacetamide-alkyne labeling
1,HTATSF1 C471 (UniProt O43719),1.14 (active)
2,HGS C166 (UniProt O14964),0.319 (inactive)
3,UniProt O00567_C211,1.14 (active)
4,UniProt O43598_C26,0.038 (inactive)
5,POLRMT C925 (UniProt O00411),-0.0567 (inactive)
6,UniProt O75153_C88,0.201 (inactive)
7,UniProt O75528_C7,1.05 (active)
8,TRIM24 C81 (UniProt O15164),0.0661 (inactive)
9,SF3B1 C677 (UniProt O75533),0.316 (inactive)
10,UniProt O75153_C153,0.605 (inactive)
11,SIVA1 C6 (UniProt O15304),1.88 (active)
12,OGT C620 (UniProt O15294),1.35 (active)
13,SASH1 C406 (UniProt O94885),1.19 (active)
14,APAF1 C115 (UniProt O14727),0.288 (inactive)
15,ANKRD17 C58 (UniProt O75179),1.35 (active)
16,OFD1 C581 (UniProt O75665),0.478 (inactive)
17,ANKRD17 C210 (UniProt O75179),0.398 (inactive)
18,PMPCB C419 (UniProt O75439),0.112 (inactive)
19,DENR C13 (UniProt O43583),0.235 (inactive)

row,Target,log2 ratio of iodoacetamide-alkyne labeling
1,CPD C582 (UniProt O75976),0.145 (inactive)
2,PRPF4 C237 (UniProt O43172),1.42 (active)
3,UniProt O94822_C186,-0.317 (inactive)
4,IGF2BP3 C546 (UniProt O00425),0.284 (inactive)
5,POLRMT C119 (UniProt O00411),1.22 (active)
6,PRKRA C106 (UniProt O75569),1.07 (active)
7,USO1 C303 (UniProt O60763),0.712 (inactive)
8,FLNB C2556 (UniProt O75369),0.079 (inactive)
9,UniProt O00567_C52,0.482 (inactive)
10,RIPK2 C414 (UniProt O43353),1.35 (active)
11,PCF11 C1534 (UniProt O94913),0.259 (inactive)
12,NKRF C37 (UniProt O15226),1.02 (active)
13,TBC1D4 C1277 (UniProt O60343),0.374 (inactive)
14,SART1 C645 (UniProt O43290),0.0232 (inactive)
15,EIF3G C139 (UniProt O75821),0.259 (inactive)
16,IPO5 C750 (UniProt O00410),0.168 (inactive)
17,KATNA1 C491 (UniProt O75449),0.112 (inactive)
18,UniProt O14628_C178,1.09 (active)
19,ARHGEF11 C1500 (UniProt O15085),0.0286 (inactive)
